The results in this text go back to PubChem BioAssay (NCI).

Molecules are shown by their SMILES. About 79,000 compounds went through this panel and 15% of them were active in at least one assay; those are over-represented in the sample as a whole. Unmarked numbers belong to inactive results. Calls of active or inactive are those of the source. No stated cut-off is given here; in the data, active means growth inhibition above about 70%; inactive means the rest.

Assay [1] is described as follows: NCI Yeast Anticancer Drug Screen. Data for the rad50 strain (AID 155).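 Further: 0% = growth of vehicle-only cultures of the same strain.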 The conditions noted are these: S. cerevisiae rad50 strain growth inhibition, hits give high values. An outline of the steps:
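Readout: growth inhibition relative to vehicle-treated cultures. Compound exposure was carried out in a genetically defined yeast strain deficient in DNA damage repair.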

Assay [2] can be described thus: NCI Yeast Anticancer Drug Screen. Data for the mec2-1 strain (AID 157). The conditions noted are these: S. cerevisiae mec2-1 strain, hits give high values. An outline of the steps:
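mec2-1 yeast strain, carrying an alteration in DNA damage repair or cell cycle control, was exposed to compounds; growth inhibition was measured relative to vehicle-treated controls.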

Assay [3] in a line: NCI Yeast Anticancer Drug Screen. Data for the sgs1 mgt1 strain (AID 161).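 Further: 0% = growth of cultures given vehicle only.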 The conditions noted are these: S. cerevisiae sgs1 mgt1 strain, hits give high values. An outline of the steps: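 Percent growth inhibition was derived by comparing compound-exposed mutant yeast with vehicle-exposed cultures. The strain carries alterations in DNA damage repair.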
A short description of assay [4]: NCI Yeast Anticancer Drug Screen. Data for the cln2 rad14 strain (AID 165).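 Further: 0% = growth equal to vehicle treated cultures.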 The settings on record: S. cerevisiae cln2 rad14 strain, hits give high values. An outline of the steps: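 Yeast carrying cln2 and rad14 alterations (cell cycle control and DNA damage repair) were exposed to compounds. Growth inhibition was measured against vehicle-treated controls.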
Assay [5] is described as follows: NCI Yeast Anticancer Drug Screen. Data for the bub3 strain (AID 167). The settings on record: S. cerevisiae bub3 mutant strain, hits give high values. Put shortly:
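Readout: yeast growth inhibition, expressed relative to vehicle-only wells. The test organism is a mutant strain from a panel with lesions in DNA repair or checkpoint genes.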

Assay [6] in a line: NCI Yeast Anticancer Drug Screen. Data for the mlh1 rad18 strain (AID 175). The conditions noted are these: S. cerevisiae mlh1 rad18 strain growth inhibition, hits give high values. An outline of the steps:
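Growth inhibition of the yeast strain was measured after compound exposure and expressed relative to vehicle-treated controls. The strain carries defined defects in DNA damage repair.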

The mark [7] stands for this setting: at 5.0 µM (retest, dose inferred, filed as 0.5).
[8] abbreviates: at 50.0 µM (retest, dose inferred, filed as 5.0).

Regarding `CC(C)(C)OC(=O)C(N(Cc1ccccc1)Cc1ccccc1)N(Cc1ccccc1)Cc1ccccc1`, the growth inhibition is 0% in assay [1] (setting [7]); 14% in assay [1] (setting [8]); 12.1% in assay [1] (at 50.0 µM); 2% in assay [2] (setting [7]); 9% in assay [2] (setting [8]); 20.6% in assay [2] (at 50.0 µM). The growth inhibition in assay [3] (setting [7]) was 2%; in assay [3] (setting [8]), 17%; in assay [3] (at 50.0 µM), 24.4%; in assay [4] (setting [7]), 3%; in assay [4] (setting [8]), 10%; in assay [4] (at 50.0 µM), -2.05%. The growth inhibition was 0% in assay [5] (setting [7]); 11% in assay [5] (setting [8]); 4.75% in assay [5] (at 50.0 µM); 3% in assay [6] (setting [7]); 22% in assay [6] (setting [8]); 30.3% in assay [6] (at 50.0 µM).

On to `Cc1cc(N(CCC#N)CCC#N)ccc1/C(Sc1ccccc1)=C(\NC(=O)/C=C/c1ccccc1)C(=O)Sc1ccccc1`, for which the growth inhibition in assay [1] (setting [7]) was 28%; in assay [1] (setting [8]) it was 28%; in assay [1] (at 50.0 µM), 86.6% (active); in assay [2] (setting [7]), 21%; in assay [2] (setting [8]) it was 21%; in assay [2] (at 50.0 µM), 90% (active). Moreover, the growth inhibition in assay [3] (setting [7]) was 25%; in assay [3] (setting [8]) it was 25%; in assay [3] (at 50.0 µM), 90.9% (active); in assay [4] (setting [7]), 17%; in assay [4] (setting [8]), 17%; in assay [4] (at 50.0 µM), 64.5%. Further, the growth inhibition is 21% in assay [5] (setting [7]); 21% in assay [5] (setting [8]); 87.2% (active) in assay [5] (at 50.0 µM); 24% in assay [6] (setting [7]); 24% in assay [6] (setting [8]); 75.1% (active) in assay [6] (at 50.0 µM).

On to `O=C(CC(C(=O)O)c1c[nH]c2ccccc12)c1ccccc1` (configuration not stated), for which the growth inhibition in assay [1] (setting [7]) is -2%; in assay [1] (setting [8]), -2%; in assay [1] (at 50.0 µM) it was 45.4%; in assay [2] (setting [7]), -3%; in assay [2] (setting [8]), 7%; in assay [2] (at 50.0 µM) it was -18.6%. The growth inhibition is -5% in assay [3] (setting [7]); 0% in assay [3] (setting [8]); 56.8% in assay [3] (at 50.0 µM); -5% in assay [4] (setting [7]); -63% in assay [4] (setting [8]); -16.6% in assay [4] (at 50.0 µM). In addition, the growth inhibition is -1% in assay [5] (setting [7]); 7% in assay [5] (setting [8]); 93.8% (active) in assay [5] (at 50.0 µM); -4% in assay [6] (setting [7]); 1% in assay [6] (setting [8]); -0.1% in assay [6] (at 50.0 µM).

`COc1ccc2c(c1)C1(C)CCCC(C)(C(=O)O)C1CC2` (configuration not stated): the growth inhibition in assay [1] (setting [7]) is -8%; in assay [1] (setting [8]), 99% (active); in assay [1] (at 50.0 µM), 99.5% (active); in assay [2] (setting [7]), -7%; in assay [2] (setting [8]), 99% (active); in assay [2] (at 50.0 µM), 99.5% (active). In addition, the growth inhibition in assay [3] (setting [7]) is 1%; in assay [3] (setting [8]) it was 99% (active); in assay [3] (at 50.0 µM), 99.6% (active); in assay [4] (setting [7]), -103%; in assay [4] (setting [8]), 99% (active); in assay [4] (at 50.0 µM), 96.8% (active). Moreover, the growth inhibition was -8% in assay [5] (setting [7]); 93% (active) in assay [5] (setting [8]); 99% (active) in assay [5] (at 50.0 µM); 2% in assay [6] (setting [7]); 98% (active) in assay [6] (setting [8]); 99.5% (active) in assay [6] (at 50.0 µM).

For `C=CCOC(=O)N(C(=O)OCC=C)C(Cc1ccc(O)cc1)C(=O)NNc1ccccc1` (configuration not stated), the growth inhibition is 17% in assay [1] (setting [7]); 65% in assay [1] (setting [8]); 53.4% in assay [1] (at 50.0 µM); 2% in assay [2] (setting [7]); 33% in assay [2] (setting [8]); 44.5% in assay [2] (at 50.0 µM). Further, the growth inhibition in assay [3] (setting [7]) is 11%; in assay [3] (setting [8]), 51%; in assay [3] (at 50.0 µM), 69.7%; in assay [4] (setting [7]) it was 5%; in assay [4] (setting [8]), 56%; in assay [4] (at 50.0 µM), 39%. Also, the growth inhibition is 16% in assay [5] (setting [7]); 90% (active) in assay [5] (setting [8]); 70% in assay [5] (at 50.0 µM); 20% in assay [6] (setting [7]); 62% in assay [6] (setting [8]); 84.3% (active) in assay [6] (at 50.0 µM).

`C/C(=N\NC(=S)NCCCNC(=S)N/N=C(\C)c1ccccn1)c1ccccn1`: the growth inhibition in assay [1] (setting [7]) is 8%; in assay [1] (setting [8]), 66%; in assay [1] (at 50.0 µM) it was 82.5% (active); in assay [2] (setting [7]) it was 9%; in assay [2] (setting [8]), 75% (active); in assay [2] (at 50.0 µM), 82.4% (active). The growth inhibition in assay [3] (setting [7]) was 10%; in assay [3] (setting [8]), 77% (active); in assay [3] (at 50.0 µM), 86.2% (active); in assay [4] (setting [7]), 18%; in assay [4] (setting [8]) it was 78% (active); in assay [4] (at 50.0 µM), 83.3% (active). In addition, the growth inhibition in assay [5] (setting [7]) is 0%; in assay [5] (setting [8]), 60%; in assay [5] (at 50.0 µM) it was 83.1% (active); in assay [6] (setting [7]) it was 17%; in assay [6] (setting [8]) it was 85% (active); in assay [6] (at 50.0 µM) it was 88.9% (active).

Turning to `CC(=O)NC(CCC(=O)O)C(=O)O.[NH-]C1CCCCC1[NH-].[Pt+2]` (configuration not stated), the growth inhibition is 96% (active) in assay [1] (setting [7]); 99% (active) in assay [1] (setting [8]); 99.5% (active) in assay [1] (at 50.0 µM); 99% (active) in assay [2] (setting [7]); 99% (active) in assay [2] (setting [8]); 99.3% (active) in assay [2] (at 50.0 µM). In addition, the growth inhibition in assay [3] (setting [7]) is 98% (active); in assay [3] (setting [8]), 99% (active); in assay [3] (at 50.0 µM) it was 100% (active); in assay [4] (setting [7]) it was 88% (active); in assay [4] (setting [8]), 98% (active); in assay [4] (at 50.0 µM), 99.4% (active). Besides, the growth inhibition in assay [5] (setting [7]) is 99% (active); in assay [5] (setting [8]) it was 98% (active); in assay [5] (at 50.0 µM) it was 99% (active); in assay [6] (setting [7]), 96% (active); in assay [6] (setting [8]), 99% (active); in assay [6] (at 50.0 µM), 99.2% (active).

In the case of `Nc1nc(-c2cccnc2)nc(N)c1N=O`, the growth inhibition in assay [1] (setting [7]) is 7%; in assay [1] (setting [8]), 82% (active); in assay [1] (at 50.0 µM), 61.4%; in assay [2] (setting [7]), 15%; in assay [2] (setting [8]) it was 79% (active); in assay [2] (at 50.0 µM), 79.2% (active). For the same compound, the growth inhibition was 15% in assay [3] (setting [7]); 88% (active) in assay [3] (setting [8]); 70.6% (active) in assay [3] (at 50.0 µM); 1% in assay [4] (setting [7]); 90% (active) in assay [4] (setting [8]); 66.5% in assay [4] (at 50.0 µM). For the same compound, the growth inhibition is 36% in assay [5] (setting [7]); 92% (active) in assay [5] (setting [8]); 91.1% (active) in assay [5] (at 50.0 µM); 25% in assay [6] (setting [7]); 94% (active) in assay [6] (setting [8]); 79.1% (active) in assay [6] (at 50.0 µM).

For the compound `N/C(=N\OC1(c2ccccc2)OC(=O)C(=O)/C1=C(/O)c1ccccc1)c1ccccc1` (configuration not stated), the growth inhibition in assay [1] (setting [7]) was 10%; in assay [1] (setting [8]), 97% (active); in assay [1] (at 50.0 µM), 98% (active); in assay [2] (setting [7]), 8%; in assay [2] (setting [8]), 89% (active); in assay [2] (at 50.0 µM), 98.5% (active). In addition, the growth inhibition was 13% in assay [3] (setting [7]); 87% (active) in assay [3] (setting [8]); 96.6% (active) in assay [3] (at 50.0 µM); 0% in assay [4] (setting [7]); 75% (active) in assay [4] (setting [8]); 78% (active) in assay [4] (at 50.0 µM). Moreover, the growth inhibition was 7% in assay [5] (setting [7]); 94% (active) in assay [5] (setting [8]); 98.2% (active) in assay [5] (at 50.0 µM); 4% in assay [6] (setting [7]); 92% (active) in assay [6] (setting [8]); 98.3% (active) in assay [6] (at 50.0 µM).
